Source: PubChem BioAssay (NCATS)
Records with an inconclusive call do not appear. Activity calls are given as the source filed them. Calls follow the shape of the dose curve; as a rule, active = well fitted curve in the direction sought with a large enough effect; inconclusive = small, poorly fitted or top-dose-only effect, or another doubt; inactive = no such curve, though single readings can be large; an effect the other way counts as inactive or inconclusive.

Assays:
[1] = NS1 protein of Zika virus - qHTS assay to identify small molecule inhibitors in human HEK 293 cells (AID 1347053); also: nearly all actives have a fitted effect of over 55% in size; also: potency is read from the fitted curve at half-maximal effect
Procedure, shortened: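 HEK 293 cells pretreated with compound for 1 h, then infected with ZIKV MR766 (MOI 0.5) for 24 h at 37 C. NS1 detected by TR-FRET with two anti-NS1 antibodies; normalized to uninfected (0%) and infected (100%) wells.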

[2] = qHTS of pediatric cancer cell lines to identify multiple opportunities for drug repurposing: Primary screen for SJ-GBM2 cells (AID 1347091); also: potency is read from the fitted curve at half-maximal effect
Procedure, shortened: (§1)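 Viability measured as metabolically active cells via CellTiter-Glo luminescence following 48 hours of compound exposure, 11-point dilutions in confirmatory testing. 500-1,000 cells/well plated 5 hours before dosing; controls were DMSO and 2.3 µM bortezomib.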

[3] = qHTS of pediatric cancer cell lines to identify multiple opportunities for drug repurposing: Primary screen for A673 cells (AID 1347092); also: nearly all actives have a fitted effect of over 45% in size; also: potency is read from the fitted curve at half-maximal effect
Procedure, shortened: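 Cell viability of A673 measured by CellTiter-Glo ATP luminescence after 48 hours compound exposure. Dilution series spanned 0.78 nM to 46 µM (MIPE, 11-point) or 0.59 nM to 46 µM (NPC, 8-point); bortezomib 2.3 uM positive control.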

[4] = qHTS of pediatric cancer cell lines to identify multiple opportunities for drug repurposing: Primary screen for SK-N-MC cells (AID 1347093); also: potency is read from the fitted curve at half-maximal effect
Procedure, shortened: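 Metabolically active cells were quantified by ATP-dependent luminescence (CellTiter-Glo, 15 min at room temperature) following 48 h treatment. Cells had been plated at 500-1,000 per well and settled for 5 h beforehand.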

[5] = qHTS of pediatric cancer cell lines to identify multiple opportunities for drug repurposing: Primary screen for BT-37 cells (AID 1347094); also: potency is read from the fitted curve at half-maximal effect
Procedure, shortened: (§2)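 Primary screen of approved and investigational compounds on cells in growth media at 37 degrees C, 5% CO2. MIPE set at 11-point and NPC set at 8-point dilutions; viability scored by ATP-based luminescence at 48 hours.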

[6] = qHTS of pediatric cancer cell lines to identify multiple opportunities for drug repurposing: Primary screen for NB-EBc1 cells (AID 1347095); also: potency is read from the fitted curve at half-maximal effect
Procedure, shortened: as §2

[7] = qHTS of pediatric cancer cell lines to identify multiple opportunities for drug repurposing: Primary screen for Saos-2 cells (AID 1347097); also: nearly all actives have a fitted effect of over 40% in size; also: potency is read from the fitted curve at half-maximal effect
Procedure, shortened: as §2

[8] = qHTS of pediatric cancer cell lines to identify multiple opportunities for drug repurposing: Primary screen for SK-N-SH cells (AID 1347098);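 also: DMSO served as neutral control and bortezomib at 2.3 µM as positive control; nearly all actives have a fitted effect of over 65% in size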
Procedure, shortened: (§3)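 Cells (500-1,000/well) rested 5 h, then received compounds for 48 h; metabolically active cells were measured by CellTiter-Glo luminescence. Final concentrations spanned up to 46 µM (MIPE, 11-point) or 0.59 nM-46 µM (NPC, 8-point) in primary screens, 11-point in follow-ups.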

[9] = qHTS of pediatric cancer cell lines to identify multiple opportunities for drug repurposing: Primary screen for NB1643 cells (AID 1347099); also: nearly all actives have a fitted effect of over 50% in size; also: potency is read from the fitted curve at half-maximal effect
Procedure, shortened: as §2

[10] = qHTS of pediatric cancer cell lines to identify multiple opportunities for drug repurposing: Primary screen for LAN-5 cells (AID 1347100); also: potency is read from the fitted curve at half-maximal effect
Procedure, shortened: (§4)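 Viability after 48 h compound treatment at 37C, 500-1,000 cells/well, read as ATP luminescence with CellTiter-Glo. Primary screens used 11-point (MIPE, 0.78 nM-46 µM) or 8-point (NPC, 0.59 nM-46 µM) final concentrations; follow-up screens used 11-point dilutions.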

[11] = qHTS of pediatric cancer cell lines to identify multiple opportunities for drug repurposing: Primary screen for Rh18 cells (AID 1347102); also: nearly all actives have a fitted effect of over 65% in size; also: potency is read from the fitted curve at half-maximal effect
Procedure, shortened: as §4

[12] = qHTS of pediatric cancer cell lines to identify multiple opportunities for drug repurposing: Primary screen for TC32 cells (AID 1347089); also: nearly all actives have a fitted effect of over 60% in size
Procedure, shortened: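 Luminescent ATP read-out (CellTiter-Glo) of metabolically active TC32 cells after 48 h exposure. Concentration-response curves came from 11-point (MIPE, 0.78 nM–46 µM) or 8-point (NPC, 0.59 nM–46 µM) primary titrations; follow-up used 11 points.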

[13] = qHTS of pediatric cancer cell lines to identify multiple opportunities for drug repurposing: Primary screen for DAOY cells (AID 1347090); also: nearly all actives have a fitted effect of over 55% in size; also: potency is read from the fitted curve at half-maximal effect
Procedure, shortened: as §1

[14] = qHTS of pediatric cancer cell lines to identify multiple opportunities for drug repurposing: Primary screen for U-2 OS cells (AID 1347096); also: nearly all actives have a fitted effect of over 50% in size
Procedure, shortened: as §4

[15] = qHTS of pediatric cancer cell lines to identify multiple opportunities for drug repurposing: Primary screen for BT-12 cells (AID 1347101); also: nearly all actives have a fitted effect of over 25% in size
Procedure, shortened: as §3

Measured: Potency

CC=C(C)C(=O)O[C@H]1C(C)=C[C@]23C(=O)[C@@H](C=C(CO)[C@@H](O)[C@]12O)[C@H]1[C@@H](C[C@H]3C)C1(C)C
inactive: [8]
active: [1] 11.8 µM | [2] 18.7 µM | [3] 0.0148 µM | [4] 4.69 µM | [5] 24.3 µM | [6] 14.8 µM | [7] 0.296 µM

CN(C)C1CCN(C(=O)c2ccc(NC(=O)Nc3nc(N4CCOCC4)nc(N4CCOCC4)n3)cc2)CC1
active: [1] 0.418 µM | [2] 0.105 µM | [3] 0.0118 µM | [4] 0.0166 µM | [6] 1.32 µM | [7] 0.166 µM | [9] 0.372 µM | [10] 0.187 µM | [11] 0.0526 µM

CN1C[C@H]2c3ccccc3Oc3ccc(Cl)cc3[C@@H]2C1
not listed: [1] | [5] | [15]
inactive: all other assays above

CC(C)(C)OC(=O)N[C@H]1CCCCCC=C[C@@H]2C[C@@]2(C(=O)NS(=O)(=O)C2CC2)NC(=O)[C@@H]2C[C@@H](OC(=O)N3Cc4cccc(F)c4C3)CN2C1=O
active: [4] 29.6 µM
not listed: [1] | [7]
inactive: all other assays above

CC(=O)N(C)C1(c2ccccc2)CCN(CCC[C@]2(c3ccc(Cl)c(Cl)c3)CCCN(C(=O)c3ccccc3)C2)CC1
active: [1] 26.4 µM | [4] 20.9 µM | [7] 33.2 µM | [9] 23.5 µM | [10] 23.5 µM | [11] 26.4 µM

Nc1nc(F)nc2c1ncn2[C@@H]1O[C@H](COP(=O)(O)O)[C@@H](O)[C@H]1O
active: [2] 0.662 µM | [3] 14.8 µM | [4] 0.264 µM | [6] 0.935 µM | [7] 0.743 µM | [9] 16.6 µM
inactive: [1] | [14] | [11]

O=C1NC(=O)C(=Cc2cccc(C(F)(F)F)c2)S1
inactive: [1] | [14] | [8] | [10] | [11]

Cc1cc(OCCCc2c(C(=O)O)n(Cc3cccnc3)c3c(-c4c(COc5ccc(N6CCN([S+](C)(=O)[O-])CC6)cc5)nn(C)c4C)cccc23)cc(C)c1Cl
active: [13] 18.7 µM | [2] 23.5 µM | [3] 23.5 µM | [4] 5.9 µM | [6] 23.5 µM | [7] 18.7 µM | [9] 23.5 µM
inactive: [12] | [14]
